Data: PubChem BioAssay (Tox21)
Inconclusive results are not listed. Activity calls are given as the source filed them. Unless noted, calls come from the whole dose curve; as a rule, active = well fitted curve in the direction sought with a large enough effect in the repeat runs; inconclusive = weak or mixed curves; inactive = no such curve, though single readings can be large; an effect the other way counts as inactive or inconclusive.

How the values were obtained:
[1] = qHTS RealTime-Glo MT Cell Viability Assay in HEK293 cells - 0 hour (AID 1224880); note: top concentration of the series differs between compounds; nearly all actives have a fitted effect of over 45% in size
How it was run: (§1)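 HEK293 cells mixed with RealTime-Glo reagents (NanoLuc plus cell-permeant prosubstrate) at 600 cells/well, preincubated 5 h at 37 C/5% CO2, then given 23 nL compound in DMSO. Nonlytic luminescence from viable cells was read at 0, 8, 16, 24, 32 and 40 h.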

[2] = A CellTox Green Cytotoxicity Assay to monitor cytotoxicity in HEK293 cells - 32 hour (AID 1224881); note: nearly all actives have a fitted effect of over 40% in size
How it was run: (§2)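 HEK293 cells premixed with CellTox Green dye were seeded at 600 cells/well and left 5 h at 37 C/5% CO2 before pin transfer of 23 nL compound in DMSO. Fluorescence from dye bound to dead-cell DNA was read during 40 h treatment.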

[3] = A CellTox Green Cytotoxicity Assay to monitor cytotoxicity in HepG2 cells - 0 hour (AID 1224882); note: nearly all actives have a fitted effect of over 35% in size; note: potency is the fitted concentration of half-maximal effect
How it was run: (§3)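 HepG2 cells were seeded together with the CellTox Green dye at 600 cells/well, left 5 h at 37 C/5% CO2, then given compounds in DMSO. Fluorescence from dye bound to dead-cell DNA was read repeatedly over 40 h of treatment at 37 C.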

[4] = A CellTox Green Cytotoxicity Assay to monitor cytotoxicity in HepG2 cells - 32 hour (AID 1224883); note: nearly all actives have a fitted effect of over 50% in size
How it was run: as §3

[5] = A CellTox Green Cytotoxicity Assay to monitor cytotoxicity in HEK293 cells - 8 hour (AID 1224884); note: nearly all actives have a fitted effect of over 35% in size
How it was run: as §2

[6] = qHTS RealTime-Glo MT Cell Viability Assay in HepG2 cells - 16 hour (AID 1224885); note: nearly all actives have a fitted effect of over 50% in size
How it was run: (§4)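 Compound treatment began 5 h after plating HepG2 cells (600/well) with NanoLuc luciferase and prosubstrate. Plates stayed at 37 C for 40 h; luminescence was captured at six time points, 0 h through 40 h.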

[7] = qHTS RealTime-Glo MT Cell Viability Assay in HEK293 cells - 24 hour (AID 1224886); note: top concentration of the series differs between compounds; nearly all actives have a fitted effect of over 50% in size
How it was run: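 Quantitative high-throughput screen of the Tox21 10K library in HEK293: cells and RealTime-Glo reagents plated together, compound added at 5 h, luminescence monitored through 40 h at 37 C.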

[8] = qHTS RealTime-Glo MT Cell Viability Assay in HEK293 cells - 8 hour (AID 1224887); note: top concentration of the series differs between compounds; nearly all actives have a fitted effect of over 50% in size
How it was run: as §1

[9] = A CellTox Green Cytotoxicity Assay to monitor cytotoxicity in HEK293 cells - 16 hour (AID 1224888); note: nearly all actives have a fitted effect of over 35% in size
How it was run: as §2

[10] = qHTS RealTime-Glo MT Cell Viability Assay in HepG2 cells - 0 hour (AID 1224889); note: nearly all actives have a fitted effect of over 50% in size
How it was run: as §4

[11] = A CellTox Green Cytotoxicity Assay to monitor cytotoxicity in HepG2 cells - 8 hour (AID 1224890); note: nearly all actives have a fitted effect of over 45% in size
How it was run: as §3

[12] = qHTS assay to identify small molecule antagonists of the estrogen receptor alpha (ER-alpha) signaling pathway using the BG1 cell line in the presence of 0.1 nM 17-beta-estradiol - cell viability counter screen (AID 1259241); note: nearly all actives have a fitted effect of over 40% in size
How it was run: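 Following 5 days in phenol red-free medium with charcoal-stripped serum, VM7Luc4E2 cells received test compounds alongside 0.1 nM 17beta-estradiol (final) at 37C for 22 hr. Live cells were then quantified via protease-substrate fluorescence.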

[13] = qHTS assay to identify small molecule antagonists of the androgen receptor (AR) signaling pathway using the MDA cell line in the presence of 0.5 nM R1881 - cell viability counter screen (AID 1259242); note: nearly all actives have a fitted effect of over 45% in size
How it was run: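 MDA-kb2 cells (human breast carcinoma, stably carrying MMTV-luciferase reporter) were exposed to compounds with 0.5 nM R1881 (final) for 16 hr at 37C, 0% CO2; viability then read as live-cell protease fluorescence (CellTiter-Fluor, 30 min) in the same wells.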

[14] = qHTS assay to identify small molecule HDAC inhibitors (AID 1259364); note: top concentration of the series differs between compounds; nearly all actives have a fitted effect of over 45% in size
How it was run: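 Wild-type HCT-116 cells were plated overnight, exposed to compounds for 2 h at 37 °C, then given HDAC-Glo class I/II luminogenic reagent for 30 min at room temperature before luminescence was read.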

[15] = qHTS assay to identify small molecule HDAC inhibitors - cell viability counter screen (AID 1259365)
How it was run: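 HCT-116 wild-type, overnight attachment; 2hr drug exposure, 37C; CellTiter-Glo luminescent ATP readout after 30min RT.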

[16] = qHTS assay to identify small molecule agonists of the sonic hedgehog signaling (Shh) pathway - cell viability counter screen (AID 1259366); note: nearly all actives have a fitted effect of over 50% in size
How it was run: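 Compounds in DMSO were pin-transferred onto 3T3 Gli1-Luc cells that had settled 4hr; plates then stood 24hr at 37C and 5% CO2. One hour before the end, CellTiter-Fluor was added and fluorescence recorded.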

[17] = qHTS assay to identify small molecule antagonists of the sonic hedgehog signaling (Shh) pathway - cell viability counter screen (AID 1259367); note: nearly all actives have a fitted effect of over 55% in size
How it was run: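 Cells: 3T3 Gli1-Luc, 2,000/well, 4 hr pre-incubation. Compounds in DMSO, then conditioned medium. Incubation 24 hr, 37C, 5% CO2. CellTiter-Fluor at 23 hr, 1 hr, fluorescence.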

[18] = molecular target: Estrogen receptor (Homo sapiens) (UniProt P03372); assay: qHTS assay to identify small molecule antagonists of the estrogen receptor alpha (ER-alpha) signaling pathway using the BG1 cell line in the presence of 0.1 nM 17-beta-estradiol (AID 1259244); note: nearly all actives have a fitted effect of over 50% in size
Estrogen receptor (Homo sapiens), sequence (P03372 whole entry, looked up): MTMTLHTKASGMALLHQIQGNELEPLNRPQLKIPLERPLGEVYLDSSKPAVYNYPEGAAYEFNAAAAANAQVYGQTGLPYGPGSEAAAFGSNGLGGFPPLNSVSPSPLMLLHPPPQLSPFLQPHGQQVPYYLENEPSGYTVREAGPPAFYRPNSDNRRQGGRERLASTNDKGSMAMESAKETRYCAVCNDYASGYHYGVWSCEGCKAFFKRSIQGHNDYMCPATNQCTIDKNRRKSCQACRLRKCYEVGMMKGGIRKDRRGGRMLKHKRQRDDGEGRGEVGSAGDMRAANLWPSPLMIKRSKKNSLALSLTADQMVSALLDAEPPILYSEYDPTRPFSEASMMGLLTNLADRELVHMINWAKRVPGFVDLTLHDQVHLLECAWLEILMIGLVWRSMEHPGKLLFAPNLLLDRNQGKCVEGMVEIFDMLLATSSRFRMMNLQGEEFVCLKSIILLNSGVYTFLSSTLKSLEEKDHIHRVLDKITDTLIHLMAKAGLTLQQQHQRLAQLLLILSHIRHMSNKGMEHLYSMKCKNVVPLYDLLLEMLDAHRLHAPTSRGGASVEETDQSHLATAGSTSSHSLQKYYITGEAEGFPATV
How it was run: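 VM7Luc4E2 cells (endogenous full-length ER-alpha, stable 4xERE-luciferase) were grown 5 days in phenol red-free medium with charcoal-stripped FBS, then exposed 22 h at 37C to compounds plus 0.1 nM (final) 17beta-estradiol; ONE-Glo luminescence read-out.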

[19] = qHTS assay to identify small molecule phospholipidosis (PLD) inducers (AID 1259344; active = well fitted curve in the direction sought with a large enough effect; an effect the other way counts as inactive or inconclusive)
How it was run: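 Phospholipidosis is scored by imaging LipidTOX-stained pits in HepG2 cells exposed to compound for 24 h at 37 C; pit counts and integrated intensities per well and per cell serve as outputs.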

Measured: Potency

CN(C)N=Nc1ccccc1
not listed: [18] | [19]
inactive: all other assays above

NC(=O)c1ncn([C@@H]2O[C@H](CO)[C@@H](O)[C@H]2O)c1N
active: [3] 10.7 µM
not listed: [11] | [14] | [15] | [16]
inactive: all other assays above

C1=C\CC/C=C\CC/C=C\CC/1
not listed: [16] | [18] | [19]
inactive: all other assays above

CCCC=O
not listed: [18] | [19]
inactive: all other assays above
